Measurements from PubChem BioAssay (Tox21).
Records with an inconclusive call do not appear. Activity calls are given as the source filed them. Unless noted, calls follow the shape of the dose curve; as a rule, active = well fitted curve in the direction sought with a large enough effect in the repeat runs; inconclusive = weak or mixed curves; inactive = no such curve, though single readings can be large; an effect the other way counts as inactive or inconclusive.

Legend:
[1] = Human pregnane X receptor (PXR) small molecule agonists, qHTS cell viability counter screen (AID 1346977); also: nearly all actives have a fitted effect of over 50% in size
In short: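 In each well, the PXR reporter HepG2 line was checked for viability: CellTiter-Fluor reagent added 23hr post-dosing, fluorescence read after 1hr incubation at 37C.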

[2] = Caspase-3/7 induction in HepG2 cells by small molecules, qHTS assay (AID 1346978); also: nearly all actives have a fitted effect of over 15% in size
In short: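 Caspase-3/7 induction was measured by Caspase-Glo 3/7 luminescence (30 min, room temperature) after a 17 hr compound exposure of wild-type HepG2 cells seeded at 2,000 per well and pre-incubated 5 hr.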

[3] = Caspase-3/7 induction in CHO-K1 cells by small molecules, qHTS assay (AID 1346980); also: nearly all actives have a fitted effect of over 15% in size
In short: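 Luminescent Caspase-Glo 3/7 read (30min, room temperature) quantified apoptosis induction. Cells were wild-type CHO-K1, treated with compound for 17hr at 37 C and 5% CO2.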

[4] = Caspase-3/7 induction in HepG2 cells by small molecules, qHTS cell viability counter screen (AID 1346981); also: series mostly up to about 92 µM; nearly all actives have a fitted effect of over 30% in size
In short: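 CellTiter-Fluor fluorescence measured viability in the same wells used for Caspase-Glo 3/7. HepG2 (wild type) at 2,000 cells/well were pre-incubated 5 hr, dosed, and given reagent at 16 hr, with 1 hr further at 37C.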

[5] = target: Nuclear receptor subfamily 1 group I member 2 (Homo sapiens) (UniProt O75469); assay: Human pregnane X receptor (PXR) small molecule agonists, qHTS assay (AID 1346982); also: nearly all actives have a fitted effect of over 35% in size; also: potency is read from the fitted curve at half-maximal effect
In short: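 Agonist mode: luminescence from ONE-Glo after 24 h compound exposure at 37C in HepG2 cells carrying hPXR-responsive CYP3A4 luciferase, plated in charcoal-stripped serum medium 5 h beforehand.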

[6] = target: Acetylcholinesterase (Homo sapiens) (UniProt P22303); assay: Acetylcholinesterase (AChE) small molecule antagonists: colormetric cell-based qHTS assay (AID 1347395; calls by dose curve; also: nearly all actives have a fitted effect of over 30% in size; also: potency is read from the fitted curve at half-maximal effect)
In short: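 After overnight attachment at 37 C, SH-SY5Y cells get 30 min compound exposure; detection cocktail (acetylthiocholine, DTNB) then incubates 90 min at 37 C, and absorbance reflects AChE-generated thiocholine.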

[7] = target: Acetylcholinesterase (Homo sapiens) (UniProt P22303); assay: Acetylcholinesterase (AChE) small molecule antagonists: enzyme-based qHTS assay (AID 1347397; calls by dose curve; also: nearly all actives have a fitted effect of over 55% in size); conditions: Potency: AChE enzyme activity inhibition
In short: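 Colorimetric DTNB readout of acetylthiocholine hydrolysis, 10 min at room temperature, after 30 min room-temperature exposure of 50 mU/mL recombinant human enzyme to compound; DMSO vehicle control.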

[8] = target: Acetylcholinesterase (Homo sapiens) (UniProt P22303); assay: Acetylcholinesterase (AChE) small molecule antagonists: fluorescence cell-based qHTS assay (AID 1347398; calls by dose curve; also: nearly all actives have a fitted effect of over 50% in size); conditions: Potency: AChE activity
In short: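 Cellular AChE activity read as thiocholine from acetylthiocholine hydrolysis, detected by Thiolite Green fluorescence at 490/520 nm after 40 min at room temperature. Compounds were pre-incubated 30 min at 37 C on adherent SH-SY5Y cells.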

[9] = target: Acetylcholinesterase (Homo sapiens) (UniProt P22303); assay: Acetylcholinesterase (AChE) small molecule antagonists: enzyme-based qHTS assay with human liver microsomes (AID 1347399; calls by dose curve; also: nearly all actives have a fitted effect of over 60% in size); conditions: Potency: qHTS inhibition
In short: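 Recombinant human AChE (50 mU/mL in the enzyme mix) and human liver microsomes (0.25 mg/mL final) were preincubated with compound and NADPH (0.25 mg/mL final) for 30 min at 37 C. Acetylthiocholine/DTNB was then added; thiocholine was read colorimetrically after 10 min at room temperature.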

[10] = target: Cytochrome P450 2C19 (Homo sapiens) (UniProt P33261); assay: Cytochrome P450 Family 2 Subfamily C Member 19 (CYP2C19) small molecule antagonists: luciferase reporter qHTS assay (AID 1671197); also: nearly all actives have a fitted effect of over 65% in size; also: potency is read from the fitted curve at half-maximal effect
In short: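 Relative luminescence units recorded 20 min after the detection reagent stopped a 1 h, 37C CYP2C19 reaction on proluciferin substrate, which was started by NADPH regeneration following 10 min room-temperature compound preincubation; ketoconazole positive control.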

[11] = target: Cytochrome P450 2C9 (Homo sapiens) (UniProt P11712); assay: Cytochrome P450 Family 2 Subfamily C Member 9 (CYP2C9) small molecule antagonists: luciferase reporter qHTS assay (AID 1671198); also: nearly all actives have a fitted effect of over 50% in size; also: potency is read from the fitted curve at half-maximal effect
In short: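 Enzyme-substrate mix preincubated with compound 10 min at room temperature; reaction started with NADPH regeneration solution, 1 h 37C. Luminescent luciferin product read after 20 min detection reagent.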

[12] = target: Cytochrome P450 1A2 (Homo sapiens) (UniProt P05177); assay: Cytochrome P450 Family 1 Subfamily A Member 2 (CYP1A2) small molecule antagonists: luciferase reporter qHTS assay (AID 1671199); also: nearly all actives have a fitted effect of over 50% in size; also: potency is read from the fitted curve at half-maximal effect
In short: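 Luminescence from luciferin formed by CYP1A2 from a proluciferin substrate, read 20 min after detection reagent. Compound was pre-incubated 10 min with enzyme-substrate, and reaction started with NADPH regeneration solution for 1 h at room temperature; furafylline control.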

[13] = target: Cytochrome P450 2D6 (Homo sapiens) (UniProt P10635); assay: Cytochrome P450 Family 2 Subfamily D Member 6 (CYP2D6) small molecule antagonists: luciferase reporter qHTS assay (AID 1671196); also: nearly all actives have a fitted effect of over 50% in size; also: potency is read from the fitted curve at half-maximal effect
In short: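 CYP2D6 activity was followed as luminescence from its luciferin product after a 1 h NADPH-driven reaction at room temperature. Enzyme-substrate mix and compound were pre-incubated for 10 min, and the signal was read 20 min after adding detection reagent.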

[14] = target: Voltage-gated inwardly rectifying potassium channel KCNH2 (Homo sapiens) (UniProt Q12809); assay: Human Ether-a-go-go-Related Gene (hERG) channel small molecule antagonists: fluorescence cell-based qHTS assay (AID 1671200)
In short: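 In this thallium-flux screen, overnight-cultured U2OS cells bearing the channel are dye-loaded in darkness for an hour, rested 10 min at room temperature, and then monitored kinetically at 480/540 nm for two minutes post-stimulus.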

[15] = target: Cytochrome P450 3A4 (Homo sapiens) (UniProt P08684); assay: Cytochrome P450 Family 3 Subfamily A Member 4 (CYP3A4) small molecule antagonists: luciferase reporter qHTS assay (AID 1671201); also: nearly all actives have a fitted effect of over 50% in size; also: potency is read from the fitted curve at half-maximal effect
In short: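 CYP3A4 activity was followed with a P450-Glo proluciferin substrate. Test compounds in DMSO were preincubated 10 min; NADPH regeneration then ran 1 h, and light output was read 20 min after detection reagent.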

[16] = target: Nuclear receptor subfamily 1 group I member 2 (Homo sapiens) (UniProt O75469); assay: CYP3A4 induction through human pregnane X receptor (PXR) by small molecules, qHTS assay (AID 1346984); also: nearly all actives have a fitted effect of over 40% in size
In short: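 Read-out is luminescence after One-Glo addition, following a 3 hr, 37C incubation with Luciferin-IPA CYP3A4 substrate (3uM final). Before that, compounds were on DPX-2 cells (HepG2 co-transfected with PXR element plus CYP3A4-promoter luciferase) for 24 hr at 37C.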

[17] = target: Nuclear receptor subfamily 1 group I member 2 (Homo sapiens) (UniProt O75469); assay: Human pregnane X receptor (PXR) activation by small molecules, qHTS assay (AID 1346985); also: nearly all actives have a fitted effect of over 40% in size; also: potency is read from the fitted curve at half-maximal effect
In short: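 DPX-2 cells (HepG2 co-transfected with a PXR response element and a CYP3A4-promoter luciferase construct) were seeded at 2,000 per well, rested 5 hr at 37C, then exposed to DMSO-dissolved compounds for 24 hr. Activation was read as luciferase luminescence.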

[18] = Caspase-3/7 induction in CHO-K1 cells by small molecules, qHTS cell viability counter screen (AID 1346979); also: potency is read from the fitted curve at half-maximal effect; nearly all actives have a fitted effect of over 35% in size
In short: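 Following a 5hr settling period, CHO-K1 cells at 1,500 per well received DMSO-dissolved compounds. Cell viability was quantified 16hr later by CellTiter-Fluor fluorescence, measured after 1hr with reagent at 37C.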

Measured: Potency

Voltage-gated inwardly rectifying potassium channel KCNH2 (Homo sapiens), sequence (Q12809 whole entry, looked up): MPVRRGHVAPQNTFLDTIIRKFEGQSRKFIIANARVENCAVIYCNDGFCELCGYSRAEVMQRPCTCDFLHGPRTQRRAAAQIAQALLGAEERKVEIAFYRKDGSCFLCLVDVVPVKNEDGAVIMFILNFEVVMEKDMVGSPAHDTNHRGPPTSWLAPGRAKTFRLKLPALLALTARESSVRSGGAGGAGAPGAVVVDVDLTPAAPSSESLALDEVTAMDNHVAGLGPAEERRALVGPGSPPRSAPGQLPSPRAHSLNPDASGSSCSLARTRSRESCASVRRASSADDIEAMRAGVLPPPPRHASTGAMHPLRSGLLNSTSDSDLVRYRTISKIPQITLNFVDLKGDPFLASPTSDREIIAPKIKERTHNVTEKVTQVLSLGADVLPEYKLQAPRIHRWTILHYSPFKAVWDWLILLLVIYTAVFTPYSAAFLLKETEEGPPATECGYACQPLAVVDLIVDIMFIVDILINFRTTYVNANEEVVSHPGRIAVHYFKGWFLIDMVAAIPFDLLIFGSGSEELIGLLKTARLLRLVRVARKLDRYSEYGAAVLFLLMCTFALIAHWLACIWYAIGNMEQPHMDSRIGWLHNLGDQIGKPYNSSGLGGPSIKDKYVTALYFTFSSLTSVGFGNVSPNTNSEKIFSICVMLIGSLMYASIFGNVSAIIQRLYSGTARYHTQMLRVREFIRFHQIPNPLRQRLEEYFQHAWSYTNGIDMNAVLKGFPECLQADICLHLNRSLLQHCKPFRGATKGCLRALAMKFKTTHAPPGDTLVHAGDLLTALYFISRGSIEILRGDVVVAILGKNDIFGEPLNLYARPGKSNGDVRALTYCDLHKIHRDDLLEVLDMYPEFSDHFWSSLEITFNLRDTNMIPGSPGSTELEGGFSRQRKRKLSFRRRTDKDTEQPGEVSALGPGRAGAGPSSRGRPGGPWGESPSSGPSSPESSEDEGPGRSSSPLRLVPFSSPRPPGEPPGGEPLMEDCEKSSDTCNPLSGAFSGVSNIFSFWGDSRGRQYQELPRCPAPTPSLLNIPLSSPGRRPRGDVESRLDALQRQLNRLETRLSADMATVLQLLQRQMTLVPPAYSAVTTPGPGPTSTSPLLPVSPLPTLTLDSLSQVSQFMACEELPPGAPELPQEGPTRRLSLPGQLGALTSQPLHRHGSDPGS
Cytochrome P450 2D6 (Homo sapiens), sequence (P10635 whole entry, looked up): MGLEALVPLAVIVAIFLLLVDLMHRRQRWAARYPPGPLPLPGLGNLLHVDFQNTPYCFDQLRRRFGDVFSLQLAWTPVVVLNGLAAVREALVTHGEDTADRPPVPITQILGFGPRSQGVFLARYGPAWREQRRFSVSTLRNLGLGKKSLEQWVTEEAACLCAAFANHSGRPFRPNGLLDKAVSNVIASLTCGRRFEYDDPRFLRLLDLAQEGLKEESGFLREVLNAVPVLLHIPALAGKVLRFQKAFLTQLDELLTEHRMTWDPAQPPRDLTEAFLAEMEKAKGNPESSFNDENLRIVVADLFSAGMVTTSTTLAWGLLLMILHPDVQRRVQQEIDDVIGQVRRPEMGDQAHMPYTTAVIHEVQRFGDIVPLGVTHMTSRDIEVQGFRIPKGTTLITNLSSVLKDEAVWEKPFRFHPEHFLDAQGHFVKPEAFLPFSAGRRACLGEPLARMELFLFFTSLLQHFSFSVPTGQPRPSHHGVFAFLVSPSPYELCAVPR
Cytochrome P450 1A2 (Homo sapiens), sequence (P05177 whole entry, looked up): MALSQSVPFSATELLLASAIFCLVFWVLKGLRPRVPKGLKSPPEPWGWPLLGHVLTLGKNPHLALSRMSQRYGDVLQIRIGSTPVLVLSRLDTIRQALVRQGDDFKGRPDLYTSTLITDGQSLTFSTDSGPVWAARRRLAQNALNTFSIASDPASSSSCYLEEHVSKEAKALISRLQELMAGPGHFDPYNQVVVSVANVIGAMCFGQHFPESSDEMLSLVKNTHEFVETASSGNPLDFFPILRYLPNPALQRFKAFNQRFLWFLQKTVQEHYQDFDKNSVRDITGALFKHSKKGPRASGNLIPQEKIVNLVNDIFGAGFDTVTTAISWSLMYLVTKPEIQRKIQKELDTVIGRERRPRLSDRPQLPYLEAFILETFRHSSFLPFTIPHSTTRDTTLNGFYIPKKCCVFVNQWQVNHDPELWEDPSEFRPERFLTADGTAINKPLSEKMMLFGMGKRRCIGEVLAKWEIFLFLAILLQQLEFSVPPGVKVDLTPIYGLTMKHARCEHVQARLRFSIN
Nuclear receptor subfamily 1 group I member 2 (Homo sapiens), sequence (O75469 whole entry, looked up): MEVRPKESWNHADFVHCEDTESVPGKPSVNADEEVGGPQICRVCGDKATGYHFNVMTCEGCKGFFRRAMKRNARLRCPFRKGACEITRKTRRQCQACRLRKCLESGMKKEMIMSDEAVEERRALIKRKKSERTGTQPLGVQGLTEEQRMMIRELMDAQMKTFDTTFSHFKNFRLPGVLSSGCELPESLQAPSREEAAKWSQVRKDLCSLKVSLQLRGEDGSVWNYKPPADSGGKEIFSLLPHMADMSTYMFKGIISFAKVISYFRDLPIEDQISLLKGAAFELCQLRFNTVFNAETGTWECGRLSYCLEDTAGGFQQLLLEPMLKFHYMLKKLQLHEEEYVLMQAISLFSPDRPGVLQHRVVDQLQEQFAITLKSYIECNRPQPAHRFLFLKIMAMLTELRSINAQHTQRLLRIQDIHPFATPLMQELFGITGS
Cytochrome P450 2C9 (Homo sapiens), sequence (P11712 whole entry, looked up): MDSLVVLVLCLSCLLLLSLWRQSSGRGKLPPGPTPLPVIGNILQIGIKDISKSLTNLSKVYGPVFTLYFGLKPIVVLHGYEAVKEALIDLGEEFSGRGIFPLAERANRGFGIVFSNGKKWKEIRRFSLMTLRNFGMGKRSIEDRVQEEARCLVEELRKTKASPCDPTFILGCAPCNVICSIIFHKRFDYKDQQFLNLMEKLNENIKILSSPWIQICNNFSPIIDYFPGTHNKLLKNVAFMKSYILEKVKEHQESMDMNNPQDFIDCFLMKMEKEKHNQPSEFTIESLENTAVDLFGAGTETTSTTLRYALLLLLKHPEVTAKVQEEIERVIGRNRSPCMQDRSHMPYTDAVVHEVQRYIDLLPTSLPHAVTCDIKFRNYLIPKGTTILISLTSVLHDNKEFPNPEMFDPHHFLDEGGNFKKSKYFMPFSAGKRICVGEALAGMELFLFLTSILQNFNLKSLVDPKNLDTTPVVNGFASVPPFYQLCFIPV
Acetylcholinesterase (Homo sapiens), sequence (P22303 whole entry, looked up): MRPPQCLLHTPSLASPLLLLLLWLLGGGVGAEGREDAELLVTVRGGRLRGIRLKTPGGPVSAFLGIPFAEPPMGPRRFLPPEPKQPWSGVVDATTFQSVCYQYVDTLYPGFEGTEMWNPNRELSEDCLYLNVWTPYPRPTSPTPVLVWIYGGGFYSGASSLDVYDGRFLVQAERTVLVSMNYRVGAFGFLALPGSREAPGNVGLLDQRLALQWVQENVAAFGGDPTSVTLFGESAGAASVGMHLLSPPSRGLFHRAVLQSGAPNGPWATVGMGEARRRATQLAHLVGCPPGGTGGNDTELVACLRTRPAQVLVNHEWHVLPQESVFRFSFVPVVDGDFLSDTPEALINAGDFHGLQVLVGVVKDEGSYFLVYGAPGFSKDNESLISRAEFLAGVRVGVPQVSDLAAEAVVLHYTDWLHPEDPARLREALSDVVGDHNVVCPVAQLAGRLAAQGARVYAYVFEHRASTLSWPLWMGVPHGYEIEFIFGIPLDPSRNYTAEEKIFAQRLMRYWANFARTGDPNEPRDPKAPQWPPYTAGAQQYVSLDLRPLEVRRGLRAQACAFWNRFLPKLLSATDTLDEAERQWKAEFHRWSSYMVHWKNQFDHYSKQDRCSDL
Cytochrome P450 3A4 (Homo sapiens), sequence (P08684 whole entry, looked up): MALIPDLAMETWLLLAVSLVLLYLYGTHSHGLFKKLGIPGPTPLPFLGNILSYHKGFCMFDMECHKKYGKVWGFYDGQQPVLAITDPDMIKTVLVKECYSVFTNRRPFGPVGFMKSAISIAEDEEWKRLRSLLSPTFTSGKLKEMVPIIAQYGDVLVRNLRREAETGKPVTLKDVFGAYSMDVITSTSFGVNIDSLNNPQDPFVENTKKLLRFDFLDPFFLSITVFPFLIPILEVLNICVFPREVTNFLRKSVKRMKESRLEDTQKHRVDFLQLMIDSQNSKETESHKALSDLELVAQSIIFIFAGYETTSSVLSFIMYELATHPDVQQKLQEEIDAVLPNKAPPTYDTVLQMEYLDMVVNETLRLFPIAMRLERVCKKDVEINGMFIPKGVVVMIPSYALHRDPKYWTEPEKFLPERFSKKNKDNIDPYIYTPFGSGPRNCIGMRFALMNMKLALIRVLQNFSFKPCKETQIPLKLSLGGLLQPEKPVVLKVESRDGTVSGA
Cytochrome P450 2C19 (Homo sapiens), sequence (P33261 whole entry, looked up): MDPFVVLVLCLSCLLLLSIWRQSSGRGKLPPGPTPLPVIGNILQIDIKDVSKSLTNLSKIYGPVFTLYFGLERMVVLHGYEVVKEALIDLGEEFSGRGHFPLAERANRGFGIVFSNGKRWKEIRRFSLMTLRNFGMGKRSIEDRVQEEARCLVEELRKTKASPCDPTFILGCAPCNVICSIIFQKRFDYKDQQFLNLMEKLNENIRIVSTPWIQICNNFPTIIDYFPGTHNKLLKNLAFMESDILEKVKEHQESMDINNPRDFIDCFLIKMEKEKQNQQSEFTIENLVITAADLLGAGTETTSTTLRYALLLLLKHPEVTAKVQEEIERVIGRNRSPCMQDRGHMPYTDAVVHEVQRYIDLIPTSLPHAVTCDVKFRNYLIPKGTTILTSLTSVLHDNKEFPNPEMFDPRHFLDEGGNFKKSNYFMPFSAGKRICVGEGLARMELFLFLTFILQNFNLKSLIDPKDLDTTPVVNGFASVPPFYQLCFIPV

CC1COC2(c3ccccc3Cl)c3cc(Cl)ccc3NC(=O)CN12 (centres undefined)
active: [5] 23.7 µM | [10] 4.36 µM | [11] 27.5 µM
not listed: [13] | [14] | [15] | [16] | [17] | [18]
inactive: all other assays above

CCCCCCI
not listed: [16] | [17] | [18]
inactive: all other assays above

C[N+](=O)[O-]
not listed: [9] | [12] | [15] | [16] | [17] | [18]
inactive: all other assays above

N#Cc1c(Cl)cccc1Cl
not listed: [12] | [16] | [17] | [18]
inactive: all other assays above

O=C(Nc1ccccc1)c1ccccc1I
active: [5] 68.6 µM | [13] 35.6 µM | [10] 22.4 µM | [11] 39.9 µM | [12] 20 µM
not listed: [9] | [15] | [16] | [17] | [18]
inactive: all other assays above

CS(=O)(=O)c1cc(C(F)(F)F)ccc1C(=O)c1cnoc1C1CC1
active: [10] 56.4 µM | [11] 1.59 µM | [12] 35.6 µM
not listed: [8] | [16] | [17] | [18]
inactive: all other assays above

O=NN1CCCCC1
active: [10] 35.4 µM
inactive: [1] | [2] | [3] | [4] | [5] | [6] | [7] | [8] | [9]

Fc1cc(Br)ccc1CBr
not listed: [7] | [8] | [12] | [15] | [16] | [17] | [18]
inactive: all other assays above

CC1(C(=O)Nc2ccc(O)c(Cl)c2Cl)CCCCC1
active: [5] 19.3 µM | [13] 71 µM | [10] 11.2 µM | [11] 35.6 µM
not listed: [12] | [15] | [16] | [17] | [18]
inactive: all other assays above

Cc1ncc(CNC(=O)N(CCCl)N=O)c(N)n1
not listed: [10] | [11] | [12] | [15] | [16] | [17] | [18]
inactive: all other assays above

CC(=O)Nc1cc([As](=O)(O)O)ccc1O
not listed: [8] | [13] | [18]
inactive: all other assays above

CC(C)(C)OC(=O)c1ncn2c1[C@@H]1CCCN1C(=O)c1c(Br)cccc1-2
active: [5] 13.3 µM | [17] 15.8 µM | [11] 7.76 µM
not listed: [12] | [13] | [14] | [15] | [16] | [18]
inactive: all other assays above

COC(=O)COc1ccc(Cl)cc1Cl
active: [12] 12.6 µM
not listed: [10] | [16] | [17] | [18]
inactive: all other assays above

Fc1ccc(C2(Cn3cncn3)OC2c2ccccc2Cl)cc1 (centres undefined)
active: [13] 39.9 µM | [10] 0.252 µM | [11] 5.64 µM | [12] 5.03 µM | [15] 0.894 µM
inactive: [2] | [3] | [4] | [6] | [7] | [8] | [14]

CC(C)CC#N
active: [10] 32.5 µM
not listed: [5] | [7] | [11] | [13] | [16] | [17] | [18]
inactive: all other assays above

Nc1c(Br)cc([N+](=O)[O-])cc1[N+](=O)[O-]
inactive: [2] | [3] | [7] | [9] | [11]
active: [18] 55.1 µM | [5] 55.1 µM | [6] 36 µM | [10] 50.8 µM | [12] 1.8 µM
